High-throughput results from PubChem.
D2 ag-1: D2 dopamine receptor (human) agonism; HEK293 T-REx D2 cells, calcium flux agonist mode; activation, % at 2 µM; P14416; 340,000 compounds, 0.53% hits;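 active = activation over 3 SD above normal in the single-dose calcium agonist read, cut at about 30% in these data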; note: 0% is about no effect
Target sequence (P14416 whole entry, looked up): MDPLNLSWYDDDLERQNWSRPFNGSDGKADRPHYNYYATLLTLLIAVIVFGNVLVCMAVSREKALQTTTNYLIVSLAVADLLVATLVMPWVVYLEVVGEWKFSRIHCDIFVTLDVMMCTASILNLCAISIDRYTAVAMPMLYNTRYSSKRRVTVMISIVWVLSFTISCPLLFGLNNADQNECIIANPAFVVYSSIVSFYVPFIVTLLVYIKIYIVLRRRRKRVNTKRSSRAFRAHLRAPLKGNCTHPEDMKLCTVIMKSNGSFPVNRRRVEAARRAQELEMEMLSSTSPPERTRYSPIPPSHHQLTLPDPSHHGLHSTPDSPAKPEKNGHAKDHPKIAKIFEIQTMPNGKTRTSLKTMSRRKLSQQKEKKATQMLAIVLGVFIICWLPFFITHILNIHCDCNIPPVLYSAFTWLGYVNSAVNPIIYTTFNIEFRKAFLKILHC
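Tetracycline-induced HEK293 T-REx cells with force-coupled D2 receptor, plated overnight at 30 C, loaded with no-wash calcium dye. After a 10 s baseline, compound was pin-added and calcium flux read kinetically for 180 s; calcium rises flagged agonists.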
D2 PAM-1: positively modulates the human D2 dopamine receptor allosterically. P14416. potentiation, % at 10 µM. 340,000 compounds, 0.34% hits. HEK293 T-REx D2, calcium flux, EC20 dopamine potentiation. AID 485347;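 active = potentiation over 3 SD above the plate norm, cut at about 30% in these data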; note: 0% is about no effect
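Using a no-wash calcium dye in inducible, force-coupled HEK293 Trex cells expressing D2, we tracked fluorescence each second for 180 s after compound, then for 180 s after EC20 dopamine to detect augmented signalling.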
D2 antag: D2 dopamine receptor (human) antagonism | HEK293 TREx D2 cells, calcium flux, dopamine EC80 | inhibition, % at 10 µM | 340,000 compounds, 2% hits; in the data active = inhibition above about 30%; inactive = below that, where a call was filed; note: 0% is about no effect
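Cells plated overnight at 30 C with tetracycline; no-wash calcium dye, 30–90 min RT; 10 s baseline; compound pinned; 180 s read; EC80 dopamine added; another 180 s read.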
D2 ag-2: activates the human D2 dopamine receptor; P14416; DiscoveRx PathHunter D2 beta-arrestin, luminescence, 90 min; 100% = 57 uM dopamine signal; 360,000 compounds, 0.084% hits; activation, % (test concentration not listed); in the data active = activation above about 40%
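Agonist mode: compounds alone added to overnight-plated D2 PathHunter cells for 90 min at 37 C, with 57 uM final dopamine (EC100) defining full response. Beta-arrestin recruitment detected by chemiluminescent reagent, read after 1 h at ambient temperature.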
LDHA inh: blocks human lactate dehydrogenase A | P00338 | purified LDHA, NADH/diaphorase-resazurin fluorescence; stronger effect = lower value | AID 1347041 | 480,000 compounds, 0.15% hits | activity change, % (values are at about 110 or 230 µM); in the data active = activity change below about -30%;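 note: plate controls were DMSO wells for no effect and wells without enzyme for full effect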
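Human LDH5 (2 nM) was incubated with 0.06 mM NADH and 0.2 mM pyruvate for 5 min at room temperature in Tris pH 7.4. Remaining NADH was coupled through diaphorase/resazurin, and resorufin fluorescence was read at 0 and 20 min.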
D2 PAM-2: human D2 receptor positive allosteric modulation | P14416 | DiscoveRx D2 beta-arrestin cells, luminescence, 90 min; 100% = 57 uM dopamine signal | potentiation, % (concentration not given with the values) | 360,000 compounds, 0.23% hits; in the data active = potentiation above about 50%
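PathHunter D2 cells, attached overnight at 37 deg C, received compound in DMSO plus dopamine at EC20 (50 nM final) for 90 min at 37 deg C. Beta-arrestin recruitment was read as luminescence after 1 h with detection reagent at ambient temperature.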
Numbers without * were called inactive; u = inconclusive; x = no result shown. Most compounds without a hit are left out; they make up all but 2.1% or so of the library.

SMILES	D2 ag-1	D2 PAM-1	D2 antag	D2 ag-2	LDHA inh	D2 PAM-2
Cc1ccc(CSc2ncc(CO)n2CC(=O)NC2CCCC2)cc1	x	x	x	x	-4	x
N#CN=C(c1ccccc1)c1ccccc1	1	1	7	0	-5	-4
CCN(CC)S(=O)(=O)c1ccc(N(C)C)c(NS(=O)(=O)c2c(C)cc(C)cc2C)c1	x	x	x	x	-3	x
COc1ccccc1N1CCN(C/C(C)=C/c2ccccc2)CC1	0	-23	74*	-2	-1	-18
Cc1cc(N2CCOCC2)nc(Nc2ccc(NC(=O)CC3CCCC3)cc2)n1	x	x	x	x	16	x
CNC(=O)c1ccc(NC(=O)C2CCN(S(=O)(=O)c3cccc(C(F)(F)F)c3)CC2)cc1	1	-2	30*	1	-8	14
Cc1ccc(-c2ccc(=O)n(C(C)C(=O)Nc3c(C)cc(C)cc3C)n2)cc1 (stereo not given)	x	x	x	x	2	x
COc1ccc(N(CC(=O)N/N=C/c2ccc(C(=O)O)cc2)S(=O)(=O)c2ccc(NC(C)=O)cc2)cc1	1	-7	56*	2	-15	0
COc1ccc(Cl)cc1NC(=O)NCCN1CCCCC1	0	-27	58*	-2	-2	-9
CN(C)CCn1cc(C(=O)c2cc(Cl)ccc2O)cc1-c1nc2ccccc2c(=O)[nH]1	x	x	x	x	-2	x
CC(C)OCCCNC(=S)NC1CCCC1	x	x	x	x	-17	x
Cc1cccc(-c2nc(C#N)c(NCc3ccc4c(c3)OCO4)o2)c1	x	x	x	x	-11	x
O=C(NCCCN1CCCC1=O)c1cccc(S(=O)(=O)N2CCCCC2)c1	0	3	38*	8	-3	-1
O=C(COC(=O)/C=C/c1ccc(Cl)cc1)Nc1ccccc1	0	41*	-2	-2	-2	-7
CCN1C(=O)c2cccc3c(S(=O)(=O)N4CCC(C)CC4)ccc1c23	-1	-4	37*	-3	3	1
CCCCn1c(NCc2ccccc2NS(=O)(=O)c2ccc(C)cc2)nc2ccccc21	1	2	-2	-1	-4	-17
O=C(COC(=O)c1c(F)cccc1F)Nc1ccc2[nH]c(=O)[nH]c2c1	-1	-7	65*	3	5	-1
COCCCNS(=O)(=O)c1cccc2cc(C)cnc12	x	x	x	x	1	x
O=C(NCc1nc2ccccc2[nH]1)c1cccc(S(=O)(=O)N2CCCC2)c1	0	-5	14	-4	3	-27
CCOc1cc(-c2c(C)c(C)nc(N)c2C#N)ccc1O	13	-23	8	u	-4	9
Cc1ccc(C)c(N2N=C(C(=O)Nc3ccc(S(=O)(=O)N4CCCCC4)cc3)CCC2=O)c1	x	x	x	x	-11	x
COCCCN(C(=S)Nc1cccc(Cl)c1)C(C)c1ccncc1 (stereo not given)	1	0	30*	-1	-8	-10
Clc1ccc(-c2ccc(CN3CCCCC3)o2)cc1	0	-28	78*	-3	-16	-66
C=CCn1c(NCCCOC)nc2c1c(=O)[nH]c(=O)n2C	x	x	x	x	-35*	x
NC(=Nc1ccc(Cl)cc1)c1ccccc1	29	-13	34*	0	-19	1
CCN(CC)CCn1c(NS(=O)(=O)c2ccc(C)cc2)nc2ccccc21	0	-19	51*	-2	-6	-40
COCCSc1ccccc1C(=O)Nc1ccc(Cl)cc1	0	-6	58*	1	3	-17
COCCN(C(=O)Cc1coc2cc(C)c(C)cc12)c1c(N)n(Cc2ccccc2)c(=O)[nH]c1=O	0	1	4	0	-4	-6
